{"source": "PubChem BioAssay AID651864", "about": "(Broad Institute, 2012)", "note": "Entries with a potency or affinity are not part of this list. Unmarked numbers belong to inactive results. Calls of active or inactive are those of the source. The rule behind the calls is not given here.", "data": [{"assay": "HeLa cell cytotoxicity, dose response, cytotoxicity control, 24 h, plate reader, powder samples, set 3 (AID 651864)", "conditions": "HeLa viability, CellTiter-Glo ATP luminescence; series mostly up to 80 µM; activity change, negative = cytotoxicity: at the top concentration", "units": {"activity change, negative = cytotoxicity": "%"}, "values": [{"smiles": "O=C(Cc1ccccc1F)NC1CCCC1", "activity change, negative = cytotoxicity": 8.61}, {"smiles": "c1ccc(Cn2nnnc2NCc2ccc(N3CCCC3)cc2)cc1", "activity change, negative = cytotoxicity": 2.68}, {"smiles": "COc1ccc(CC(=O)NC2CCCC2)cc1", "activity change, negative = cytotoxicity": 2.25}, {"smiles": "O=C(Cc1cccc(OC(F)(F)F)c1)NC1CCCC1", "activity change, negative = cytotoxicity": 2.97}, {"smiles": "CC1(NC(=O)Cc2ccc(-c3ccccc3)cc2)COC1", "activity change, negative = cytotoxicity": 4.83}, {"smiles": "O=C(Cc1ccccc1Cl)NC1CCCC1", "activity change, negative = cytotoxicity": -0.086}, {"smiles": "O=C(NCc1ccc(-c2ccccc2)cc1)C1CCCC1", "activity change, negative = cytotoxicity": 8.16}, {"smiles": "CC(C)c1ccc(CNc2nnnn2C)cc1", "activity change, negative = cytotoxicity": -2.22}, {"smiles": "CCn1nnnc1CCc1ccc(N2CCCC2)cc1", "activity change, negative = cytotoxicity": -12.4}, {"smiles": "CCn1nnc(NCc2ccc(C)cc2)n1", "activity change, negative = cytotoxicity": 1.73}, {"smiles": "O=C(Cc1ccc(-c2ccccc2)cc1)NC1CCC1", "activity change, negative = cytotoxicity": 1.56}, {"smiles": "CS(=O)(=O)c1ccc(CC(=O)NC2CCCC2)cc1", "activity change, negative = cytotoxicity": 9.49}, {"smiles": "O=C(Cc1ccc(-c2ccccc2)cc1)NC1CCOCC1", "activity change, negative = cytotoxicity": 1.16}, {"smiles": "CCn1nnnc1NCc1cccc(OC)c1", "activity change, negative = cytotoxicity": 12.2}, {"smiles": "CCn1nnnc1NCc1ccc(C(C)C)cc1", "activity change, negative = cytotoxicity": 0.265}, {"smiles": "O=C(Cc1cccc(F)c1)NC1CCCC1", "activity change, negative = cytotoxicity": 6.37}, {"smiles": "O=C(Cc1ccccc1C(F)(F)F)NC1CCCC1", "activity change, negative = cytotoxicity": 8.84}, {"smiles": "CCn1nnnc1NCc1ccc(N2CCCC2)cc1", "activity change, negative = cytotoxicity": 1.15}, {"smiles": "Cn1nnnc1NCc1ccc(N2CCCC2)cc1", "activity change, negative = cytotoxicity": 9.42}, {"smiles": "CCCn1nnnc1NCc1ccc(C(C)C)cc1", "activity change, negative = cytotoxicity": 1.72}, {"smiles": "Fc1ccc(Cn2nnnc2NCc2ccc(N3CCCC3)cc2)cc1", "activity change, negative = cytotoxicity": 28.2}, {"smiles": "CCCCn1nnnc1NCc1ccc(N2CCCC2)cc1", "activity change, negative = cytotoxicity": -9.35}, {"smiles": "c1ccc(-n2nnnc2NCc2ccc(N3CCCC3)cc2)cc1", "activity change, negative = cytotoxicity": 4.99}, {"smiles": "Cc1ccccc1CC(=O)NC1CCCC1", "activity change, negative = cytotoxicity": 1.63}, {"smiles": "CCn1nnnc1NCc1ccccc1N1CCCC1", "activity change, negative = cytotoxicity": -2.38}, {"smiles": "CC(C)NC(=O)Cc1ccc(-c2ccccc2)cc1", "activity change, negative = cytotoxicity": 3.84}, {"smiles": "O=C(Cc1ccccc1OC(F)(F)F)NC1CCCC1", "activity change, negative = cytotoxicity": 8.23}, {"smiles": "Cc1ccc(Cn2nnnc2NCc2ccc(N3CCCC3)cc2)cc1", "activity change, negative = cytotoxicity": 17.3}, {"smiles": "CCn1nnnc1NCc1ccc(N2CCCCC2)cc1", "activity change, negative = cytotoxicity": -1.74}, {"smiles": "O=C(Cc1ccc(-c2ccccc2)cc1)NC1CCCC1", "outcome": "inactive"}, {"smiles": "CCn1nnnc1NCc1cccc(N2CCCC2)c1", "activity change, negative = cytotoxicity": -7.97}, {"smiles": "CC(C)(C)OC(=O)N1CC(NC(=O)Cc2ccc(-c3ccccc3)cc2)C1", "activity change, negative = cytotoxicity": 10.6}, {"smiles": "CCCn1nnnc1NCc1ccccc1Cl", "activity change, negative = cytotoxicity": -9.87}, {"smiles": "O=C(Cc1ccc(-c2ccccc2)cc1)NC1CC1", "activity change, negative = cytotoxicity": 3.37}]}]}
